The panel holds about 83,000 compounds, 20% with a hit somewhere; the sample as a whole holds those more often.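 Cells were grown in 96-well plates and exposed to the test compound at a single concentration for 48 hours; results are reported as percent growth, with values below 10 considered active.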 A number with no mark means an inactive call. The source made the active and inactive calls.

Experimental findings from PubChem BioAssay (NCI) are described below.

Among the test systems are HCT-15 colon; HT29 colon; SNB-75 CNS; SNB-19 CNS; U251 CNS; PC-3 prostate; SK-MEL-5 melanoma; UACC-62 melanoma; LOX IMVI melanoma; SK-MEL-28 melanoma.
Holding throughout (experiment): NCI-60 one-dose screen, 48 h (100 = growth as untreated, 0 = no growth, -100 = all killed)
Common to all, as to settings: 10 µM unless noted

Regarding `CCN(CC)C(=O)O/N=C(/C)c1ccccc1`, the growth in the assay on HCT-15 colon is 110%; in the assay with HT29 colon, 102%; in the assay on SNB-75 CNS, 83%; with SNB-19 CNS, 99.6%; in the assay on U251 CNS it was 89.7%; in the assay on PC-3 prostate, 98.6%. Also, the growth in the assay on SK-MEL-5 melanoma is 94.2%; in the assay with UACC-62 melanoma, 99.1%; with LOX IMVI melanoma, 91.1%; with SK-MEL-28 melanoma, 97.9%.
Turning to `N/N=C(\C(=N\N)c1ccccc1)c1ccccc1`, the growth in the assay on HCT-15 colon was 104%; in the assay with HT29 colon it was 94.7%; in the assay with SNB-75 CNS it was 86.4%; in the assay on SNB-19 CNS, 96.6%; in the assay with U251 CNS it was 104%; with PC-3 prostate it was 88.7%. The growth in the assay with SK-MEL-5 melanoma was 101%; with UACC-62 melanoma it was 90.2%; in the assay on LOX IMVI melanoma, 97.3%; in the assay on SK-MEL-28 melanoma it was 105%.
As to `CNCCCn1c2c(c3ccc(Cl)cc3c1=O)C(=O)c1cc(OC)cnc1-2`, the growth was -57.6% (active) with HCT-15 colon; -80.5% (active) in the assay on HT29 colon; 14.7% in the assay on SNB-75 CNS; 28.3% with SNB-19 CNS; -86.5% (active) in the assay with U251 CNS; 38.6% with PC-3 prostate. The growth in the assay with SK-MEL-5 melanoma was 32.4%; with UACC-62 melanoma, 11%; with LOX IMVI melanoma, -83.7% (active); in the assay with SK-MEL-28 melanoma, 72.2%.
For the compound `O=C(NCCN1CCCC1)n1cc(-c2ccncc2)c(-c2cc(O)cc(Cl)c2)n1`, the growth in the assay on HCT-15 colon was 88.6%; in the assay on HT29 colon, 90.1%; in the assay with SNB-75 CNS, 110%; with SNB-19 CNS it was 98.5%; in the assay with U251 CNS it was 82.9%; with PC-3 prostate it was 103%. Besides, the growth was 62.9% with SK-MEL-5 melanoma, 34.6% in the assay with UACC-62 melanoma, 79.7% in the assay on LOX IMVI melanoma and 36.7% in the assay on SK-MEL-28 melanoma.
As for `CCCCCCCCCCCCCCCC1=NC(C)(C)CN1C(C)C`, the growth is -63.5% (active) in the assay with HCT-15 colon; -50% (active) with HT29 colon; -13.4% (active) in the assay on SNB-75 CNS; 42.6% in the assay on SNB-19 CNS; -67% (active) with U251 CNS; -41.4% (active) with PC-3 prostate. Further, the growth was -86.1% (active) in the assay on SK-MEL-5 melanoma, -75.5% (active) with UACC-62 melanoma, -79.4% (active) in the assay on LOX IMVI melanoma and -80% (active) with SK-MEL-28 melanoma.
`CCCCCCCCCCCCCCCCCC(=O)OCCCCCCCCCCCCC`: the growth in the assay on HCT-15 colon is 108%; with HT29 colon it was 103%; in the assay on SNB-75 CNS, 104%; with SNB-19 CNS it was 113%; in the assay on U251 CNS, 108%; in the assay with PC-3 prostate, 102%. The growth with SK-MEL-5 melanoma is 114%; in the assay with UACC-62 melanoma, 113%; with LOX IMVI melanoma it was 103%; in the assay with SK-MEL-28 melanoma it was 125%.
For `O=C(O/C(=C/c1ccccc1)C(F)(F)F)c1ccccc1`, the growth in the assay with HCT-15 colon was 114%; in the assay on HT29 colon, 110%; with SNB-75 CNS, 92.7%; with SNB-19 CNS, 110%; in the assay on U251 CNS it was 102%; in the assay on PC-3 prostate it was 104%. In addition, the growth in the assay on SK-MEL-5 melanoma was 102%; in the assay with UACC-62 melanoma it was 100%; in the assay with LOX IMVI melanoma, 99.1%; in the assay on SK-MEL-28 melanoma, 116%.
As for `C/C(=N\Nc1ccc([N+](=O)[O-])cn1)c1ccc(N)cc1`, the growth is 95.1% with HCT-15 colon; 101% with HT29 colon; 94.4% in the assay on SNB-75 CNS; 95.9% in the assay with SNB-19 CNS; 95.7% with U251 CNS; 94.1% with PC-3 prostate. Further, the growth in the assay with SK-MEL-5 melanoma is 101%; in the assay on UACC-62 melanoma, 99.1%; in the assay on LOX IMVI melanoma, 100%; with SK-MEL-28 melanoma, 113%.
With `c1ccc2c(N=NSc3ncnc4nc[nH]c34)c3ccccc3nc2c1`, the growth with HCT-15 colon was -7.02% (active); in the assay on HT29 colon, 0.967% (active); in the assay on SNB-75 CNS, 2.72% (active); with SNB-19 CNS, 12.3%; in the assay with U251 CNS, 8.63% (active); with PC-3 prostate it was -1.78% (active). For the same compound, the growth with SK-MEL-5 melanoma is -59.4% (active); with UACC-62 melanoma it was -38.7% (active); in the assay on LOX IMVI melanoma, -46.6% (active); in the assay on SK-MEL-28 melanoma it was -37.6% (active).
For `CN1CCC2(CC1)N=C(SCC(=O)Nc1cnc3ccccc3c1)C(c1ccc(Br)cc1)=N2`, the growth was 12% in the assay on HCT-15 colon; -67.1% (active) in the assay with HT29 colon; 25.4% in the assay with SNB-75 CNS; 40.7% with SNB-19 CNS; -24.7% (active) with U251 CNS; 21.3% in the assay on PC-3 prostate. The growth with SK-MEL-5 melanoma is -96.2% (active); in the assay on UACC-62 melanoma, -78.9% (active); in the assay with LOX IMVI melanoma, -78.5% (active); in the assay on SK-MEL-28 melanoma, -70.1% (active).
For `COc1cc(Cl)cc(-c2nn(C(=O)NCCN3CCOCC3)cc2-c2ccncc2)c1`, the growth in the assay on HCT-15 colon is 45.7%; with HT29 colon it was 34.1%; in the assay with SNB-75 CNS, 28.9%; in the assay on SNB-19 CNS it was 69.2%; in the assay on U251 CNS it was 57.7%; in the assay on PC-3 prostate, 70.6%. The growth with SK-MEL-5 melanoma is 35.5%; in the assay with UACC-62 melanoma, 52.4%; with LOX IMVI melanoma, 63.2%; with SK-MEL-28 melanoma it was 61.4%.
In the case of `NC(=S)N1N=C(c2ccc(Cl)cc2)CC1c1cc2ccccc2[nH]c1=O` (stereo not given), the growth in the assay with HCT-15 colon was 104%; in the assay on HT29 colon, 95.3%; in the assay with SNB-75 CNS, 106%; in the assay with SNB-19 CNS it was 101%; in the assay on U251 CNS, 107%; with PC-3 prostate, 87.5%. Besides, the growth in the assay on SK-MEL-5 melanoma was 107%; in the assay on UACC-62 melanoma, 97.7%; in the assay on LOX IMVI melanoma it was 105%; in the assay with SK-MEL-28 melanoma, 115%.
For `O=S(=O)(Cc1ccc(Cl)cc1Cl)c1ccc(Cl)cc1`, the growth in the assay with HCT-15 colon was 31.8%; in the assay with HT29 colon, 9.72% (active); in the assay with SNB-75 CNS, 18.8%; in the assay on SNB-19 CNS, 44%; with U251 CNS, 25.8%; with PC-3 prostate, 31.1%. In addition, the growth with SK-MEL-5 melanoma is 39.8%; with UACC-62 melanoma, 44.6%; in the assay on LOX IMVI melanoma, 15.7%; in the assay on SK-MEL-28 melanoma, 65.9%.
